We go through eleven compounds from PubChem BioAssay (Tox21).

The nature of experiment [1]: qHTS assay to identify small molecule antagonists of the glucocorticoid receptor (GR) signaling pathway - cell viability counter screen (AID 720693). Further: nearly all actives have a fitted effect of over 55% in size. Background: Quantitative high-throughput screening tests each substance at several concentrations.
The nature of experiment [2]: qHTS assay for identifying genotoxic compounds that show differential cytotoxicity against isogenic chicken DT40 cell lines with known DNA damage response pathways - wild type cell line (AID 743012). Further: nearly all actives have a fitted effect of over 60% in size. The gist of the method: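 Quantitative HTS on parental DT40 cells: 40 h compound treatment at 37 C/5% CO2, with viability then determined by CellTiter-Glo luminescence. Values serve as the DNA repair-proficient reference for differential cytotoxicity.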

Experiment [3] is described as follows: qHTS assay for identifying genotoxic compounds that show differential cytotoxicity against isogenic chicken DT40 cell lines with known DNA damage response pathways - Rev3 mutant cell line (AID 743014). Further: nearly all actives have a fitted effect of over 55% in size.
The nature of experiment [4]: qHTS assay for identifying genotoxic compounds that show differential cytotoxicity against isogenic chicken DT40 cell lines with known DNA damage response pathways - Rad54/Ku70 mutant cell line (AID 743015). Further: nearly all actives have a fitted effect of over 60% in size.
Experiment [5] can be described thus: qHTS assay to identify small molecule antagonists of the androgen receptor (AR) signaling pathway - cell viability counter screen (AID 743033; further: nearly all actives have a fitted effect of over 45% in size).
Experiment [6] in a line: qHTS assay to identify small molecule antagonists of the androgen receptor (AR) signaling pathway using the MDA cell line - cell viability counter screen (AID 743041; further: nearly all actives have a fitted effect of over 45% in size). The method in brief: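 MDA-kb2 AR-luc cells (MMTV-luciferase, AR/GR responsive) treated with compounds plus R1881 agonist for 16 h at 37C. CellTiter-Fluor added at 15.5 h; fluorescence read after 30 min in the same wells.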

For experiment [7], the target named is Estrogen receptor (Homo sapiens) (UniProt P03372). Kind of experiment: qHTS assay to identify small molecule antagonists of the estrogen receptor alpha (ER-alpha) signaling pathway (AID 743069; active means well fitted curve in the direction sought with a large enough effect in the signal ratio in the repeat runs, not every such curve was filed as active; the % refers to the signal ratio). The method in brief: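 HEK293 ER-alpha-UAS-bla GripTite cells, held overnight in 2% charcoal-stripped FBS, 5,000 cells/well, preincubated 4 h, then compound plus 17beta-estradiol for 18 h at 37C. Beta-lactamase read by LiveBLAzer B/G FRET substrate, 2 h at room temperature.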

Experiment [8] is described as follows: qHTS assay to identify small molecule antagonists of the estrogen receptor alpha (ER-alpha) signaling pathway - cell viability counter screen (AID 743074; calls by dose curve;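 further: HEK293 cells carrying ER-alpha-UAS-bla reporter stimulated with 17beta-estradiol; nearly all actives have a fitted effect of over 45% in size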; further: potency means the concentration at half of the fitted maximal effect).
Experiment [9] concerns the target Estrogen receptor (Homo sapiens) (UniProt P03372). Kind of experiment: qHTS assay to identify small molecule agonists of the estrogen receptor alpha (ER-alpha) signaling pathway (AID 743075; calls by dose curve).
For experiment [10] the target is unchanged. Kind of experiment: qHTS assay to identify small molecule agonists of the estrogen receptor alpha (ER-alpha) signaling pathway using the BG1 cell line (AID 743079). Further: nearly all actives have a fitted effect of over 20% in size.
Experiment [11] is described as follows: qHTS assay to identify small molecule antagonists of the estrogen receptor alpha (ER-alpha) signaling pathway using the BG1 cell line (AID 743080; calls by dose curve;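 further: BG1 cells stimulated with 17beta-estradiol alongside compound; series mostly up to about 70 µM; nearly all actives have a fitted effect of over 25% in size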). The gist of the method: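 Readout is ONE-Glo luminescence, taken 30 min at room temperature after reagent addition, preceded by a CellTiter-Fluor viability read; BG1-Luc-4E2 cells had received compound and 17beta-estradiol for 21.5 h at 37 C.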

Experiment [12] is described as follows: qHTS assay to identify small molecule antagonists of the estrogen receptor alpha (ER-alpha) signaling pathway using the BG1 cell line - cell viability counter screen (AID 743081).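 Further: compound given together with 17beta-estradiol as the ER stimulus; series mostly up to about 70 µM; nearly all actives have a fitted effect of over 45% in size.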
For a further experiment, the target named is Aromatase (Homo sapiens) (UniProt P11511). Kind of experiment: qHTS assay to identify aromatase inhibitors (AID 743083). Further: series mostly up to about 70 µM; nearly all actives have a fitted effect of over 55% in size.
The test system of experiment [13] is thyroid hormone receptor (rat, GH3 cells). Nature of the experiment: qHTS assay to identify small molecule agonists of the thyroid receptor (TR) signaling pathway (AID 743066; calls by dose curve).
The nature of experiment [14]: qHTS assay to identify small molecule antagonists of the thyroid receptor (TR) signaling pathway - cell viability counter screen (AID 743064). Further: nearly all actives have a fitted effect of over 50% in size. The method in brief: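 Fluorescence from CellTiter-Fluor, added after 23.5 h exposure at 37 °C, reported viability of GH3.TRE-Luc cells co-treated with compound and 1 nM T3. Measured in the same wells as the luciferase TR readout.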

A short description of experiment [15]: qHTS assay to identify small molecule antagonists of the thyroid receptor (TR) signaling pathway (AID 743065). Further: series mostly up to about 70 µM; nearly all actives have a fitted effect of over 55% in size. The gist of the method:
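GH3.TRE-Luc rat pituitary cells (two TREs driving luciferase) were dosed with compound, then stimulated with 1 nM T3 (final) for 23.5 h at 37 C. ONE-Glo luminescence was the read-out, with CellTiter-Fluor fluorescence as the cytotoxicity counter-screen.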

Records with an inconclusive call do not appear. The source made the active and inactive calls. Unless noted, the call rests on the fitted dose curve; in most records, active means well fitted curve in the direction sought with a large enough effect in the repeat runs; inconclusive means weak or mixed curves; inactive means no such curve, though single readings can be large; an effect the other way counts as inactive or inconclusive.

Aromatase (Homo sapiens), sequence (P11511 whole entry, looked up): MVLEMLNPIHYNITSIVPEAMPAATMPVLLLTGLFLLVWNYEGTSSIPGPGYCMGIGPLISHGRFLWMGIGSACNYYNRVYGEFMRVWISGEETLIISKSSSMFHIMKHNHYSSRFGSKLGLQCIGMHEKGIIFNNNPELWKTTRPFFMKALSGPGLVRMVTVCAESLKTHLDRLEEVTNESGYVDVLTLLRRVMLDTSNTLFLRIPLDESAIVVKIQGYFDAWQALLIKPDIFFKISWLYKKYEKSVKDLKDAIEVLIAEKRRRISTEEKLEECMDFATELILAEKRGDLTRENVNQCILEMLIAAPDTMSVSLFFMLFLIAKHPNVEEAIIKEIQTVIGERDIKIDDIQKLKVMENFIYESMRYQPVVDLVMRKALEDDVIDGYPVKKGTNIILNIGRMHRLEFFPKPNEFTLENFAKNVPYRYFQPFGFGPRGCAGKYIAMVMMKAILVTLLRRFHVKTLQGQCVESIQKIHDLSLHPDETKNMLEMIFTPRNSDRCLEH
Estrogen receptor (Homo sapiens), sequence (P03372 whole entry, looked up): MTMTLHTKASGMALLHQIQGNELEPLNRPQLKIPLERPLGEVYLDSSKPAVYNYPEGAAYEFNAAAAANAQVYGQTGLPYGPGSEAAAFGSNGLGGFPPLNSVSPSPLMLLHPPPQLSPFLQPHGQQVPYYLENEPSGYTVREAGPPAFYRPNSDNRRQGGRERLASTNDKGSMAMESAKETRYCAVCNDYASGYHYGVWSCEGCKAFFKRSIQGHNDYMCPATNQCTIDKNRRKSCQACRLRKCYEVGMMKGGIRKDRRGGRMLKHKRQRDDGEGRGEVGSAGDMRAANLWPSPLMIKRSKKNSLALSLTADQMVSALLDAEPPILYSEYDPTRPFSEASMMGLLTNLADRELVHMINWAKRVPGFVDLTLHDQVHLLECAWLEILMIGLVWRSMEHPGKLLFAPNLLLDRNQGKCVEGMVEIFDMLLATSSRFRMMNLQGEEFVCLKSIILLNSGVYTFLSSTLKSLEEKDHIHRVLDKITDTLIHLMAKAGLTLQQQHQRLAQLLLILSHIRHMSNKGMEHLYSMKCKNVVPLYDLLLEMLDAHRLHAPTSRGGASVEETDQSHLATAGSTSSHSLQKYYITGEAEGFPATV

For `C=CCOc1c(Br)cc(C(C)(C)c2cc(Br)c(OCC=C)c(Br)c2)cc1Br`, the Potency entry in experiment [1], in experiment [2], in experiment [3], in [4], in experiment [7] and in experiment [8] was “inactive” each time. Besides, the Potency entry in experiment [9] and in experiment [10] was “inactive” each time. Also, the compound was called inactive (in experiment [5]; in experiment [6]; in experiment [11]; in experiment [12]; with Aromatase (Homo sapiens)).

For `C/C=C(\C)C(=O)OCC/C=C\CC`, the Potency entry in experiment [1], in experiment [2], in experiment [3], in experiment [4], in experiment [13] and in [8] was “inactive” each time. The result in experiment [5], in experiment [6] and in experiment [12] was inactive.

For `CCOC(=O)CC#N`, the Potency entry in experiment [1], in [2], in experiment [3], in [4], in experiment [14] and in experiment [15] was “inactive” each time. For the same compound, the Potency entry in experiment [13], in [7], in [8], in experiment [9] and in experiment [10] was “inactive” each time. For the same compound, the result (in experiment [6]; in [11]; in experiment [12]; with Aromatase (Homo sapiens)) was inactive.

As for `CN=C(NC#N)NCCSCc1csc(N=C(N)N)n1`, the Potency result in experiment [1], in [2], in [3], in experiment [4], in [15] and in experiment [13] was “inactive” throughout. In addition, the Potency entry in experiment [7], in experiment [8], in experiment [9] and in experiment [10] was “inactive” in each case. The compound was called inactive (in experiment [6]; in experiment [11]; in [12]; with Aromatase (Homo sapiens)).

Regarding `NS(=O)(=O)c1ccccc1OC(F)(F)F`, the Potency entry in experiment [1], in experiment [2], in [3], in [4], in experiment [14] and in [8] was “inactive” throughout. For the same compound, the compound was classed as inactive (in experiment [5]; in experiment [6]; in experiment [12]; with Aromatase (Homo sapiens)).

As to `O=C(c1ccc2c(c1)C(=O)OC2=O)c1ccc2c(c1)C(=O)OC2=O`, the Potency result in [1], in experiment [2], in [3], in experiment [4], in [14] and in experiment [15] was “inactive” each time. In addition, the Potency entry in [13] and in [8] was “inactive” in each case. Moreover, the outcome (in experiment [6]; in experiment [12]; with Aromatase (Homo sapiens)) was inactive.

Turning to `CCCCCCCC[Si](OCC)(OCC)OCC`, the Potency entry in experiment [1], in experiment [2], in experiment [3], in experiment [4], in experiment [15] and in [13] was “inactive” throughout. Further, the call (in experiment [5]; in experiment [12]; with Aromatase (Homo sapiens)) was inactive. Moreover, in experiment [8], the Potency was 54.9 µM (active).

Turning to `CC(=O)/C=C/c1ccco1`, the Potency result in experiment [1], in experiment [2], in experiment [3], in experiment [4], in experiment [14] and in experiment [15] was “inactive” in each case. Moreover, the Potency result in experiment [13], in [7], in [8], in [9] and in experiment [10] was “inactive” throughout. Moreover, the compound was called inactive (in [5]; in [11]; in experiment [12]; with Aromatase (Homo sapiens)).

As to `O=c1[nH]c(=O)c2[nH]c(=O)[nH]c2[nH]1`, the Potency entry in experiment [1], in experiment [2], in experiment [3], in experiment [4], in experiment [14] and in experiment [15] was “inactive” each time. In addition, the Potency entry in experiment [13], in [7], in experiment [8], in [9] and in experiment [10] was “inactive” in each case. The compound was classed as inactive (in experiment [6]; in [11]; in [12]; with Aromatase (Homo sapiens)).

For `CC(=O)Nc1ccc(C)cc1`, the Potency entry in experiment [1], in [2], in [3], in [4], in [14] and in [15] was “inactive” throughout. The Potency entry in [13], in experiment [7], in experiment [8] and in experiment [9] was “inactive” throughout. Moreover, the outcome (in experiment [6]; in experiment [11]; in experiment [12]; with Aromatase (Homo sapiens)) was inactive.

`CCCCCCCCCCCCCCCC(=O)NCCO`: the Potency entry in experiment [1], in [2], in [3], in experiment [4], in [15] and in experiment [13] was “inactive” throughout. Besides, in experiment [8], the Potency entry was “inactive”. The outcome (in experiment [5]; in experiment [6]; in [12]; in the experiment with Aromatase (Homo sapiens)) was inactive.
